Out of some 5,500 compounds screened, about 2,000 (36%) were called active. Another 18% or so got no clear call; they are omitted. Rule as the data show it: active = normalized growth mostly below about 0.91 (no sharp cut-off); inconclusive = no clear call, values can overlap the other calls; inactive = mostly above about 0.92. This is one part of the list.
Test: chemical genetic growth profiling, strain panel (AID 1159580);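 also: tested at 20 µM; growth read once vehicle control cultures reached saturation at 30 °C; 1 = growth at the plate median or of vehicle wells; lower values mean less growth of the strain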
Conditions: growth OD

Measured: normalized growth

CC(C)NCC(O)c1ccc2ccccc2c1 (stereo not drawn)
inactive: S. cerevisiae deletion strains, locus YJR066W, strain TOR1, active compounds read low 0.936 | S. cerevisiae deletion strains, locus YJR075W, strain HOC1, active compounds read low 1.02 | S. cerevisiae deletion strains, locus YKL009W, strain mrt4, active compounds read low 0.998 | S. cerevisiae deletion strains, locus YKL068W, active compounds read low 0.997 | S. cerevisiae deletion strains, locus YKL085W, strain MDH1 (second series), active compounds read low 0.996 | S. cerevisiae deletion strains, locus YKL085W, strain MDH1, active compounds read low 0.996 | S. cerevisiae deletion strains, locus YKL160W, strain elf1, active compounds read low 0.994 | S. cerevisiae deletion strains, locus YKR001C, strain vps1, active compounds read low 1.03 | S. cerevisiae deletion strains, locus YKR026C, strain gcn3, active compounds read low 1 | S. cerevisiae deletion strains, locus YKR091W, strain srl3, active compounds read low 1 | S. cerevisiae deletion strains, locus YLL001W, strain dnm1, active compounds read low 1 | S. cerevisiae deletion strains, locus YLL026W, active compounds read low 0.998 | S. cerevisiae deletion strains, locus YLL041C, strain sdh2, active compounds read low 0.998 | S. cerevisiae deletion strains, locus YLR027C, strain aat2, active compounds read low 1 | S. cerevisiae deletion strains, locus YLR039C, strain RIC1, active compounds read low 1.04 | S. cerevisiae deletion strains, locus YLR058C, strain SHM2, active compounds read low 1.01 | S. cerevisiae deletion strains, locus YLR102C, strain apc9, active compounds read low 0.988 | S. cerevisiae deletion strains, locus YLR113W, strain HOG1, active compounds read low 1.05 | S. cerevisiae deletion strains, locus YLR221C, strain rsa3, active compounds read low 1.02 | S. cerevisiae deletion strains, locus YLR258W, strain gsy2, active compounds read low 0.996 | S. cerevisiae deletion strains, locus YLR262C, strain YPT6 (second series), active compounds read low 0.984 | S. cerevisiae deletion strains, locus YLR262C, strain YPT6, active compounds read low 1.07 | S. cerevisiae deletion strains, locus YLR268W, strain sec22, active compounds read low 0.989 | S. cerevisiae deletion strains, locus YLR320W, strain mms22, active compounds read low 1.01 | S. cerevisiae deletion strains, locus YLR330W, strain CHS5, active compounds read low 1.01 | S. cerevisiae deletion strains, locus YLR342W, strain FKS1 (second series), active compounds read low 1.03 | S. cerevisiae deletion strains, locus YLR342W, strain FKS1, active compounds read low 0.999 | S. cerevisiae deletion strains, locus YLR357W, strain rsc2, active compounds read low 0.984 | S. cerevisiae deletion strains, locus YLR370C, strain arc18, active compounds read low 1.02 | S. cerevisiae deletion strains, locus YLR371W, strain rom2, active compounds read low 0.989 | S. cerevisiae deletion strains, locus YLR384C, strain iki3, active compounds read low 1 | S. cerevisiae deletion strains, locus YLR418C, strain cdc73, active compounds read low 0.997 | S. cerevisiae deletion strains, locus YML016C, strain PPZ1, active compounds read low 1 | S. cerevisiae deletion strains, locus YML032C, strain rad52, active compounds read low 1.01 | S. cerevisiae deletion strains, locus YML120C, strain ndi1, active compounds read low 0.991 | S. cerevisiae deletion strains, locus YML124C, strain tub3, active compounds read low 0.991 | S. cerevisiae deletion strains, locus YMR058W, strain fet3, active compounds read low 1 | S. cerevisiae deletion strains, locus YMR078C, strain ctf18, active compounds read low 0.998 | S. cerevisiae deletion strains, locus YMR125W, strain sto1, active compounds read low 0.982 | S. cerevisiae deletion strains, locus YMR129W, active compounds read low 0.98 | S. cerevisiae deletion strains, locus YMR205C, strain PFK2, active compounds read low 0.981 | S. cerevisiae deletion strains, locus YMR223W, strain ubp8, active compounds read low 0.997 | S. cerevisiae deletion strains, locus YMR231W, strain pep5, active compounds read low 1 | S. cerevisiae deletion strains, locus YMR307W, strain GAS1, active compounds read low 1.06 | S. cerevisiae deletion strains, locus YNL067W, strain RPL9B, active compounds read low 1.04 | S. cerevisiae deletion strains, locus YNL071W, strain lat1, active compounds read low 1 | S. cerevisiae deletion strains, locus YNL153C, strain GIM3, active compounds read low 1.05 | S. cerevisiae deletion strains, locus YNL183C, strain NPR1, active compounds read low 0.968 | S. cerevisiae deletion strains, locus YNL209W, strain ssb2, active compounds read low 1 | S. cerevisiae deletion strains, locus YNL233W, strain BNI4, active compounds read low 1.04 | S. cerevisiae deletion strains, locus YNL248C, strain rpa49, active compounds read low 0.998 | S. cerevisiae deletion strains, locus YNL250W, strain rad50, active compounds read low 0.992 | S. cerevisiae deletion strains, locus YNL271C, strain bni1, active compounds read low 1.01 | S. cerevisiae deletion strains, locus YNL298W, strain CLA4, active compounds read low 1 | S. cerevisiae deletion strains, locus YNL307C, strain MCK1, active compounds read low 0.994 | S. cerevisiae deletion strains, locus YNL322C, strain KRE1 (second series), active compounds read low 1 | S. cerevisiae deletion strains, locus YNL322C, strain KRE1, active compounds read low 1.01 | S. cerevisiae deletion strains, locus YNR049C, strain mso1, active compounds read low 0.999 | S. cerevisiae deletion strains, locus YNR052C, strain pop2, active compounds read low 0.997 | S. cerevisiae deletion strains, locus YOL012C, strain htz1 1.41 | S. cerevisiae deletion strains, locus YOL147C, strain pex11, active compounds read low 1 | S. cerevisiae deletion strains, locus YOR001W, strain rrp6, active compounds read low 1 | S. cerevisiae deletion strains, locus YOR061W, strain CKA2, active compounds read low 1.01 | S. cerevisiae deletion strains, locus YOR069W, strain VPS5, active compounds read low 1.01 | S. cerevisiae deletion strains, locus YOR070C, strain gyp1, active compounds read low 1 | S. cerevisiae deletion strains, locus YOR080W, strain dia2, active compounds read low 0.998 | S. cerevisiae deletion strains, locus YOR083W, strain WHI5, active compounds read low 0.991 | S. cerevisiae deletion strains, locus YOR106W, strain vam3, active compounds read low 1.04 | S. cerevisiae deletion strains, locus YOR136W, strain idh2, active compounds read low 0.997 | S. cerevisiae deletion strains, locus YOR144C, strain elg1, active compounds read low 0.99 | S. cerevisiae deletion strains, locus YOR184W, strain ser1, active compounds read low 0.978 | S. cerevisiae deletion strains, locus YOR231W, strain MKK1, active compounds read low 1.06 | S. cerevisiae deletion strains, locus YOR265W, strain rbl2, active compounds read low 0.99 | S. cerevisiae deletion strains, locus YOR270C, strain vph1, active compounds read low 1.02 | S. cerevisiae deletion strains, locus YOR290C, strain snf2, active compounds read low 0.993 | S. cerevisiae deletion strains, locus YOR316C, strain cot1, active compounds read low 0.992 | S. cerevisiae deletion strains, locus YPL051W, strain arl3, active compounds read low 1.01 | S. cerevisiae deletion strains, locus YPL055C, strain LGE1, active compounds read low 1.06 | S. cerevisiae deletion strains, locus YPL078C, strain atp4, active compounds read low 1.01 | S. cerevisiae deletion strains, locus YPL106C, strain sse1, active compounds read low 0.983 | S. cerevisiae deletion strains, locus YPL240C, strain hsp82, active compounds read low 0.997 | S. cerevisiae deletion strains, locus YPL256C, strain CLN2, active compounds read low 1.02 | S. cerevisiae deletion strains, locus YPR119W, strain clb2, active compounds read low 0.99 | S. cerevisiae deletion strains, locus YPR141C, strain kar3, active compounds read low 0.994 | S. cerevisiae deletion strains, locus YPR163C, strain tif3, active compounds read low 0.99 | S. cerevisiae deletion strains, locus YPR167C, strain met16, active compounds read low 0.989 | S. cerevisiae deletion strains, strain wtn01, active compounds read low 1.03 | S. cerevisiae strains, strain wild type, active compounds read low 1.01
